Source: PubChem BioAssay (National Center for Advancing Translational Sciences (NCATS))
This is one part of a sample in which hits are shown more often than they occur.
Tb PYK inh: qHTS of Trypanosoma Brucei Inhibitors; hit rate 0.12% among 410,000; TbPYK enzyme, Kinase-Glo Plus ATP luminescence, 45 min; AID 624173, 2012; Potency, µM (series often up to 76.8 µM), actives largely listed as inhibitors; further: nearly all actives have a fitted effect of over 50% in size
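T. brucei PYK with substrate was exposed to pin-transferred compounds across a concentration series, then started with 130 uM ADP (final). After 45 min at room temperature, Kinase-Glo Plus luminescence was read, normalized and curve-fitted.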
RE007 growth inh: qHTS Assay for Inhibitors of the HIV-1 protein Vpr; S. pombe RE007 Vpr strain, BacTiter-Glo ATP luminescence, 24 h; Potency, µM (titrated, usually from 92.2 µM), hits mostly inhibitors; hit rate 0.21% among 360,000; active means well fitted falling curve with a large enough effect; inconclusive means small, poorly fitted or top-dose-only effect; inactive means no such curve, though single readings can be large or run the other way; further: nearly all actives have a fitted effect of over 50% in size
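Fission yeast RE007 carrying one integrated HIV-1 vpr copy, seeded at OD 0.01 in PMG+AL medium with 23 nL pinned compound. Grown 24 h at 30 degrees; viability read by BacTiter-Glo luminescence after 5 min.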
Giardia FBPA inh: qHTS Assay for Inhibitors of Fructose-1,6-bisphosphate Aldolase from Giardia Lamblia | Potency, µM (titrated, usually from 59.6 µM), most hits filed as inhibitors | AID 2451, 2010 | hit rate 0.71% among 290,000 | purified Giardia FBPA | A8B2U2; further: nearly all actives have a fitted effect of over 55% in size
Target sequence (A8B2U2 whole entry, looked up): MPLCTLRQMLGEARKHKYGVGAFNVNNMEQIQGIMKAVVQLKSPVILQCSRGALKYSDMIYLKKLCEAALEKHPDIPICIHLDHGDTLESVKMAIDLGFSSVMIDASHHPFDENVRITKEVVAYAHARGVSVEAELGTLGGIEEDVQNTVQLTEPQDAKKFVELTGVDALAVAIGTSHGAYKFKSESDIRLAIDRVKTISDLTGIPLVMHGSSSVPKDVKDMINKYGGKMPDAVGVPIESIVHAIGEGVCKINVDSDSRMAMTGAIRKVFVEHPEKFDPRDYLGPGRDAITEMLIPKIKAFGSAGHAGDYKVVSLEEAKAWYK
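40 nM FBPA preincubated 10 min at RT with compound (up to 57.5 uM final), then substrate plus GAPDH/TPI/NAD/arsenate coupling and diaphorase/resazurin added. Fluorescence read after 20 min at RT, 525/598 nm.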
Shiga inhibitor: A qHTS for Small Molecule Inhibitors of Shiga Toxin; Vero cells, Shiga toxin protein synthesis inhibition reporter; inhibition, % at 38.7 µM; hit rate 9.2% among 290,000; in the data active means inhibition mostly above about 28%, no sharp cut-off; inactive means mostly below about 43%
LmPK inh: qHTS Assay for Inhibitors of Leishmania Mexicana Pyruvate Kinase (LmPK) | Q27686 | purified LmPK, Kinase-Glo ATP luminescence, 1 h | Potency, µM (top dose mostly 57.5 µM), most hits filed as inhibitors | hit rate 0.37% among 290,000
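ATP generated from ADP (0.1 mM) and PEP (0.5 mM) by 0.1 nM LmPK over 1 h at room temperature (pH 7.2 imidazole buffer) was detected by coupled luciferase luminescence. Values were normalized to uninhibited and no-enzyme wells.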
Cycloheximide cs: Cycloheximide Counterscreen for Small Molecule Inhibitors of Shiga Toxin; cell reporter, cycloheximide protein synthesis inhibition counterscreen; max response, %; hit rate 12% among 300,000; AID 2314, 2010; in the data active means max response mostly above about 13%, no sharp cut-off; inactive means mostly below about 14%; further: read at 38.3 µM for the half of the compounds with a filed dose
Numbers stand for hits; i = inactive; ? = inconclusive; nt = no result given; + = active, no number; [ ] = dose if it differs, or a comment. Unless noted, the call rests on the fitted dose curve; in most records, active means well fitted curve in the direction sought with a large enough effect; inconclusive means small, poorly fitted or top-dose-only effect, or another doubt; inactive means no such curve, though single readings can be large; an effect the other way counts as inactive or inconclusive.

SMILES | Tb PYK inh | RE007 growth inh | Giardia FBPA inh | Shiga inhibitor | LmPK inh | Cycloheximide cs
CN(C(=O)OC(C)(C)C)c1ccc(-c2nc3ccccc3s2)cc1 | i | nt | nt | nt | nt | nt
CCCNC(=O)C1(C)CCN(C(=O)Cc2ccc(OC)c(OC)c2)C1 (stereo unspecified) | i | i[18.4 µM] | nt | nt | nt | nt
N#C/C(=C(/O)CN1CCCC1)c1nc(-c2ccccc2)cs1 | i | i | ? | 119.9 | i | 33.3
CN1c2ccccc2Oc2nnc(N3CCN(Cc4ccccc4)CC3)cc21 | i | ? | i | 54 | i | 30
CCOc1ccc(OCCSc2nc3ccccc3[nH]2)cc1 | i | i | i | i | i | i
CCCOc1ccc2cc(-c3ccccn3)c(=O)oc2c1 | ? | ? | i | i | 10µM | 39
c1ccc(CSc2ncn(-c3ccccc3)n2)cc1 | i | i | i | 105.2 | i | 45.8
Cc1sc2c(c1C)C(=O)NC(c1ccccc1F)N2 (stereo unspecified) | i | ? | i | 100 | i | 31
COC(=O)c1ccc(NC(=O)CSc2nncn2-c2ccccn2)cc1 | i | i | i | i | i | i
COc1c(C)cc(C(=O)C2CCCN(C(=O)c3cccc(-n4cccn4)c3)C2)cc1C (stereo unspecified) | i | i | i | i | i | 13
Cc1sc[n+](CC(=O)c2ccc(Br)cc2)c1C | i | i | i | i | i | i
CCOC(=O)c1ccc(NC(=S)NN2CCOCC2)cc1 | i | i | i | 39 | i | 32
COc1cc(OC)c(-c2nc3cnccc3n2C)cc1OC | i | i | i | i | i | i
O=C(Nc1ccc(Cl)cc1)c1csc(Cc2ccccc2)n1 | i | i | i | 75 | i | 37
CC(=O)Nc1ccc(CN(C)c2c(C)nc3ccc(C(=O)N4CCN(C(C)=O)CC4)cn23)cc1 | i | i[18.4 µM] | nt | nt | nt | nt
COc1cccc(NC(=O)Nc2ccc3nc(C)c(C)nc3c2)c1 | i | i | i | i | i | i
O=C(CCC1CCCN(C(=O)CCCc2ccccc2)C1)N1CCN(c2ccccn2)CC1 (stereo unspecified) | i | i | i | i | i | 21.6
CCC(=O)Nc1cccc(-c2ccc(N3CCCCC3)nn2)c1 | i | i | i | i | i | i
COc1ccc(/C=C2/CCC(CN3CCOCC3)C2=O)cc1 (stereo unspecified) | ? | 7.9µM | nt | nt | nt | nt
CCOC(=O)N1CCN(C(=O)c2cc(COc3cccc(C(C)=O)c3)on2)CC1 | i | i | nt | i | i | 40.7
CCCCOC1CC(c2ccc(OCc3ccc(OC)cc3)c(OC)c2)N(C)O1 (stereo unspecified) | i | i | i | 85.0 | i | 24.0
S=C(Nc1ccc(Cl)cc1)c1nc2ccccc2s1 | i | i | i | i | i | 33.9
Cc1nc(NCCO)c2nc(-c3ccccc3)n(CCCN(C)C)c2n1 | nt | nt | i | nt | nt | nt
O=C(NCc1ccncc1)c1ccc2nc(Cc3ccccc3F)oc2c1 | i | i | nt | i | i | 16
O=C(/C=C/c1ccc(Cl)cc1)N1CCOCC1 | i | i | i | 54 | i | 35
SMILES | Tb PYK inh | RE007 growth inh | Giardia FBPA inh | Shiga inhibitor | LmPK inh | Cycloheximide cs
O=C(NC(=O)N1CCCCC1)c1ccccc1 | i | i | i | i | i | 14
CCOC(=O)C1CCN(C(=O)c2cc(C(C)(C)C)nn2Cc2ccccc2)CC1 | i | i | i | i | i | i
COc1cccc(C(=O)N(Cc2cccnc2)c2nc3c(OC)ccc(C)c3s2)c1OC | i[15.4 µM] | nt | nt | nt | nt | nt
O=C(NCC1CCCO1)c1cc(-c2ccc(Cl)cc2Cl)on1 (stereo unspecified) | i | i | nt | 75 | i | 52
O=C(N/N=C/c1cccc([N+](=O)[O-])c1)c1cnccn1 | i | i | i | + | i | i
CCOC(=O)C1(CCCc2ccccc2)CCN(C(=O)c2cc(C)nn2CC)CC1 | i | i | i | i | i | i
CS(=O)(=O)c1ccc(C(=O)OCC(=O)N(CCc2ccccc2)Cc2ccccc2)cc1 | i | i | nt | nt | nt | nt
CN(C)P(=O)(Nc1cccc2ccccc12)Nc1cccc2ccccc12 | i | i | nt | nt | nt | nt
Cc1ccc(C(=O)c2cc3c(cc2N)OCCO3)cc1 | i | i | i | i | i | i
N#Cc1nc(-c2cccs2)oc1N1CCN(Cc2ccccc2)CC1 | i | i | i | i | i | 16.1
CC(C)Oc1ccc(C(=O)N2CCN(c3nc4c(F)cc(F)cc4s3)CC2)cc1 | i | nt | nt | nt | nt | nt
Cc1ccc(NC(=S)/C(C#N)=C2/Nc3ccccc3S2)cc1 | i | i | nt | nt | nt | nt
CC(=O)c1c(C)[nH]c(C(=O)COC(=O)CCCOc2ccccc2)c1C | i | i | i | i | i | i
CCOC(=O)NNc1ccc2nonc2c1[N+](=O)[O-] | i | 25.1µM | 7.06µM | i | i | i
COc1ccc(C(=O)c2coc(-c3ccccc3C(=O)O)c2C(=O)O)cc1 | i | i | i | i | i | i
COc1ccc(CCC(=O)NCC23CC4CC(CC(C4)C2)C3)cc1 | i | i | i | i | i | 15
CCOC(=O)N1C(COCc2ccccc2)C=CCS1(=O)=O (stereo unspecified) | nt | nt | i | 181 | nt | 78
CC1C/C(=C/c2ccncc2)C(=O)/C(=C/c2ccncc2)C1 (stereo unspecified) | i | ? | i | i | i | i
Cc1cc(OCC(=O)N(C)Cc2ccccc2)ccc1Cl | i | i | i | 23.7 | i | 27.7
Cc1ccc2c(Cl)c(C(=O)NCC3CCCO3)sc2c1 (stereo unspecified) | i | i | i | 77 | i | 55
COC(=O)c1sc(N/N=C/c2ccc(C(C)C)cc2)nc1C | i | i | i | 53 | i | i
COc1ccccc1NC(=O)c1sc2nc3c(c(C(F)(F)F)c2c1N)CN(C(C)=O)CC3 | i | nt | nt | nt | nt | nt
CCc1nc2sc3c(c2c(=O)n1N)CC(C)(C)OC3 | i | i | i | i | i | i
Cc1cc(Br)ccc1NC(=O)CN(C)C(=O)c1cc([N+](=O)[O-])ccc1N1CCOCC1 | i | i | nt | nt | nt | nt
COc1ccc(OCC(=O)N(C)Cc2ccccc2)cc1 | i | i | i | i | i | i
SMILES | Tb PYK inh | RE007 growth inh | Giardia FBPA inh | Shiga inhibitor | LmPK inh | Cycloheximide cs
CCc1ccc(NC(=O)CCc2ccc(CC)o2)cc1 | i | i | i | nt | i | 14
COc1ccccc1N1CCN(C(=S)Nc2cccc(C)c2)CC1 | i | i | i | i | i | 32.5
O=C1C(Cl)=C(NCCc2ccccc2)C(=O)c2ccccc21 | ? | 6.3µM | nt | nt | nt | nt
CCN1CC(CN(C)Cc2cn(-c3ccc(C)cc3)nc2-c2cccc(C)c2)CC1=O (stereo unspecified) | i | i | i | i | i | i
CCN(CC(=O)Nc1ccc2c(c1)OCCO2)C(=O)/C=C/c1ccc(F)cc1 | i | i | i | i | i | i
COc1cccc(N2C(=O)C(Cc3c[nH]c4ccccc34)NC2=S)c1 (stereo unspecified) | i | i | i | i | i | i
COc1cccc([C@@H]2Oc3ccc(OC)cc3C[C@H]2OC(=O)N[C@H](C)C2CCCCC2)c1 | nt | nt | i | nt | nt | nt
